# Bioassay records deposited in PubChem by Johns Hopkins Ion Channel Center.
# An excerpt weighted towards active compounds, which were near 1.6% of everything screened.
# KCNQ2 block – blocks the rat KCNQ2 potassium channel. O88943. CHO-K1 KCNQ2, FluxOR thallium flux, 20 min; active compounds read low. B-score at 10 µM. actives 1.1% (n = 310,000). AID 2156;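 active = fluorescence ratio B-score at most minus 3 library SDs, with starting brightness B-score within 2 library SDs, cut at about -5.5 in these data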
# KCNQ2 enhance – enhances the rat KCNQ2 potassium channel. B-score at 10 µM. CHO-K1 KCNQ2, FluxOR thallium flux fluorescence; active compounds read high. actives 0.54% (n = 310,000);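 active = fluorescence ratio B-score at least 3 SD of library B-scores, with initial fluorescence B-score within 3 of them, cut at about 5.3 in these data; same plate scores as AID 2156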;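 note: B-score of peak minus minimum over baseline fluorescence ratio after K+ and Tl+ stimulus; positive B-score means potentiation of KCNQ2 with more thallium influx and brighter signal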
# KCNQ2 inh conf – rat KCNQ2 channel inhibition, confirmatory screen | shares compounds with KCNQ2 block | KCNQ2-expressing cells, thallium flux; active compounds read low | activity change, negative = inhibition, % at 10 µM | actives 57% (n = 1,000) | AID 493025;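 note: 0% = vehicle wells and values are ratio percent relative to vehicle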
# KCNQ1 spec – KCNQ2 inhibitor that also affects human KCNQ1 channel; shares compounds with KCNQ2 block; KCNQ1-expressing cells, FluxOR thallium flux fluorescence; active compounds read low; activity change, negative = inhibition, % at 10 µM; actives 15% (n = 1,000); AID 493026;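 active = activity change at least 3 SD of negative controls below their mean in both duplicate wells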;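 note: CHO cells stably transfected with KCNQ1 and depolarized by potassium stimulus; peak minus minimum fluorescence over baseline after thallium addition; 0% = vehicle negative control and -100% = blank without thallium stimulus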
# Target sequence (P51787 whole entry, looked up): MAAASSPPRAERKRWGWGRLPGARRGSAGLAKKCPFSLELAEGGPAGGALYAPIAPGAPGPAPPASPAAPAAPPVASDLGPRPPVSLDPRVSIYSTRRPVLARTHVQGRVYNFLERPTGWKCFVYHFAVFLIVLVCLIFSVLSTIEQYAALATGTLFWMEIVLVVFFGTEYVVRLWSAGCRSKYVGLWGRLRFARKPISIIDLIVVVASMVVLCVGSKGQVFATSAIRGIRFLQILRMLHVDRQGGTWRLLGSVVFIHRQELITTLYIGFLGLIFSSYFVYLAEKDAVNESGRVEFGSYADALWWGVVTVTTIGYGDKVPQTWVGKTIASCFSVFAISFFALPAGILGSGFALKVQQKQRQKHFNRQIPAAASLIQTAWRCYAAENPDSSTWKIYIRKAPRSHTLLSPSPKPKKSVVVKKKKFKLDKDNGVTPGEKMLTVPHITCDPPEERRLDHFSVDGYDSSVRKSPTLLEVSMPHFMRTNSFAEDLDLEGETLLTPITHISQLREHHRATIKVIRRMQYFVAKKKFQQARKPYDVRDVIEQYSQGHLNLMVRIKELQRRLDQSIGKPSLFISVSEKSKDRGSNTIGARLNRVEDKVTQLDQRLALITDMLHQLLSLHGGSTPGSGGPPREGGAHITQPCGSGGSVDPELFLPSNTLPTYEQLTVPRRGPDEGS
# CHO parental ctr – activity in parental CHO cells lacking KCNQ2; AID 493029; thallium flux counter-screen; active compounds read low; activity change, % at 10 µM; shares compounds with KCNQ2 block; actives 14% (n = 1,000);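 note: 0% = vehicle negative controls with stimulus buffer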
# KCNQ2 patch conf – blocks rat KCNQ2 current in automated patch clamp; KCNQ2-expressing cells; calls only at 10 µM; actives 49% (n = 550); shares compounds with KCNQ2 block; AID 588531
# Starred values were filed as active, the others as inactive; i = inactive; x = not tested or not shown; + = active, no number. Unless noted, the rule behind the calls is not given here.
SMILES,KCNQ2 block,KCNQ2 enhance,KCNQ2 inh conf,KCNQ1 spec,CHO parental ctr,others
COC(=O)Cn1cnc2scc(-c3ccc(C)cc3)c2c1=O,i,0.84,x,x,x,
Cc1cccc(OCCC(=O)OC(C)C(=O)Nc2ccc(Cl)cn2)c1 (configuration not stated),i,x,x,x,x,
CC(C)Cn1c(SCC(=O)N2CCN(C(=O)c3ccco3)CC2)nc2ccccc2c1=O,i,x,x,x,x,
CC1CCCN(C(=O)N2c3ccccc3Sc3ccccc32)C1 (configuration not stated),-6.9*,-6.9,-15%*,i,i,KCNQ2 patch conf=i
COC(=O)NNC(=O)c1ccc(C(C)(C)C)cc1,i,x,x,x,x,
CC1CCN(c2ccc(NC(=S)NC(=O)c3ccco3)cc2)CC1,i,3.9,x,x,x,
C=CCOc1ccc(/C(CC)=N/O)cc1OC,i,0.67,x,x,x,
Cc1ccccc1CN(C)CC(=O)Nc1ccccc1Oc1ccccc1,-7.5*,-7.5,-32%*,-32%*,-26%*,KCNQ2 patch conf=i
CCOC(=O)COc1cc(Br)c(/C=N/Nc2ccccc2)cc1OC,i,0.2,x,x,x,
CCOc1ccc(NC(=O)CC2C(=O)N(CC)C(=S)N2NC(=O)c2ccncc2)cc1 (configuration not stated),i,x,x,x,x,
COc1ccccc1N1CCN(/N=C/c2cccc(Cl)c2)CC1,-7*,-7,-30%*,i,i,KCNQ2 patch conf=+
CC(=O)Nc1ccc(S(=O)(=O)NC(CC(=O)O)c2ccc(C)cc2)cc1 (configuration not stated),i,x,x,x,x,
CC1CCC(C(C)C)C(OC(=O)Cn2nnc3c(cnn3-c3ccccc3)c2=O)C1 (configuration not stated),-7.3*,-7.3,-27%*,i,i,
CN1C(=O)c2ccc(N3CCCC3)cc2C1=O,i,x,x,x,x,
COc1ccc(CCC(=O)NCC2CCCCC2)cc1OC,i,1.2,x,x,x,
COc1cc(-c2cc(C(=O)Nc3ccc(O)cc3)c3ccccc3n2)cc(OC)c1OC,-7.7*,-7.7,-30%*,i,i,KCNQ2 patch conf=+
CCn1c(-c2nonc2NC(=O)c2ccccc2)nc2ccccc21,i,1.3,x,x,x,
Cc1cc(-c2nnc(-c3ccccc3)c(-c3ccccc3)n2)c(C)o1,-9.9*,-9.9,i,i,i,
Cc1onc(-c2ccccc2)c1-c1n[nH]c(=S)n1-c1ccc(C(=O)O)cc1,i,0.11,x,x,x,
CCOC(=O)c1c(N)sc(-c2ccccc2)c1C,i,x,x,x,x,
Cc1cccc(-n2c(C)cc(/C=N/O)c2C)c1,i,x,x,x,x,
O=C(Cc1ccccc1)Nc1ccc(N2CCCC2)cc1,i,1.8,x,x,x,
O=C(Nc1ccccc1F)c1cc(-c2ccco2)nc2ccccc12,i,0.04,x,x,x,
COc1ccc(CCN(Cc2cc3cc(C)cc(C)c3nc2Cl)C(=O)C2CC2)cc1,-8.6*,-8.6,-32%*,i,i,KCNQ2 patch conf=i
Cn1c(=O)c2c(ncn2CCC(=O)N/N=C/c2ccncc2)n(C)c1=O,i,x,x,x,x,
SMILES,KCNQ2 block,KCNQ2 enhance,KCNQ2 inh conf,KCNQ1 spec,CHO parental ctr,others
Cn1nc(C(F)(F)F)c(/C=N/OC(=O)c2ccccc2Cl)c1SCc1ccccc1Cl,-6*,-6,x,x,x,
CC(=O)OC1CCC2(C)C(CCC3C2CC(OC(C)=O)C2(C)C3C[C@@H]3O[C@]4(CC[C@@H](C)CO4)[C@@H](C)C32)C1 (some centres not stated),i,x,x,x,x,
N#C/C(=C/c1ccc(N2CCCCCC2)o1)c1ccc(Cl)cc1,-8.4*,-8.4,-31%*,-28%*,-22%*,KCNQ2 patch conf=i
CCOC(=O)N1CCN(C(=O)c2cc(COc3cccc(C(F)(F)F)c3)on2)CC1,i,0.66,x,x,x,
CCOC(=O)c1c(C)[nH]c(C)c1S(=O)(=O)N(C)CC(=O)Nc1cccc(F)c1,i,x,x,x,x,
O=C(NNC(=O)c1ccc([N+](=O)[O-])cc1)NC1CCCCC1,i,x,x,x,x,
Cc1ccc(-n2nnnc2SCC(=O)c2cc(C)n(-c3cc(C)on3)c2C)c(C)c1,-7.5*,-7.5,i,i,i,
O=C(NC1c2ccccc2-c2ccccc21)N1CCCCC1,-6.8*,-6.8,-25%*,i,i,KCNQ2 patch conf=+
Cc1cccc(C)c1OCCNC(=O)OCc1ccccc1,-6.9*,-6.9,i,i,i,
CCCc1ccc(OCc2ccc(C(=O)OC)o2)c(OC)c1,i,x,x,x,x,
Nc1ccc2nc(SCc3ccc([N+](=O)[O-])cc3)sc2c1,i,x,x,x,x,
CCCCOC(=O)C(C)Nc1n[nH]c(=S)[nH]c1=O (configuration not stated),i,0.56,x,x,x,
O=[N+]([O-])c1cccc(N/N=C/c2cc([N+](=O)[O-])ccc2O)c1,i,1.3,x,x,x,
CCc1ccc(Nc2n[n+](-c3ccccc3)c(-c3c(Cl)cccc3Cl)s2)cc1,i,x,x,x,x,
COc1ccc([N+](=O)[O-])c(S(=O)(=O)c2ccccc2)n1,-7.5*,-7.5,-28%*,i,i,KCNQ2 patch conf=+
Cc1cc(C)nc(N/N=C/c2ccccc2Cl)n1,i,0.47,x,x,x,
COc1cccc(C(=O)Nc2cccc(C(=O)NCC(C)C)c2)c1,-6.7*,-6.7,i,i,i,
CCOC(=O)C1=C(N)OC2=C(C(=O)CC(C)(C)C2)C1c1ccoc1 (configuration not stated),i,0.89,x,x,x,
O=C(O)c1cnc(-c2ccccc2)nc1Oc1ccc(Cl)cc1,-7.5*,-7.5,-20%*,i,i,KCNQ2 patch conf=+
O=C(COc1ccc2c(c1)OCO2)NC12CC3CC(CC(C3)C1)C2,i,x,x,x,x,
O=C1Cc2ccccc2C(c2c(Cl)cccc2Cl)N1 (configuration not stated),i,x,x,x,x,
CC(=O)C(Cc1ccccc1)NC(=O)CN(C)Cc1ccccc1Cl (configuration not stated),-8.5*,-8.5,i,i,i,
CCc1ccc(C(C)NC(=O)/C(C#N)=C\c2cn[nH]c2-c2ccccc2)cc1 (configuration not stated),-9.1*,-9.1,i,i,i,
CCC(=O)Nc1c(C)cc(C)cc1Cl,i,1.2,x,x,x,
Cc1ccc(-n2c(=O)[nH]cc(C(=O)N3CCc4ccccc43)c2=O)cc1,i,x,x,x,x,
COc1ccc(S(=O)(=O)N(CC(=O)NCc2ccccn2)c2ccc(Cl)cc2)cc1,i,x,x,x,x,
CC1CCc2c(sc(NC(=O)c3ccccc3C(=O)O)c2C#N)C1 (configuration not stated),i,3.9,x,x,x,
Cc1cc(OCC(=O)NC2CCN(Cc3ccccc3)CC2)c2c(C)c(C)c(=O)oc2c1,i,x,x,x,x,
CCCSc1cc(NCCOC(=O)CCC)c([N+](=O)[O-])c2nonc12,i,x,x,x,x,
COC(=O)c1ccc2c(=O)n(CCCCCC(=O)N3CCN(c4ccccc4)CC3)c(=O)[nH]c2c1,i,0.02,x,x,x,
